This is an account of results in PubChem BioAssay AID588689 (Southern Research Specialized Biocontainment Screening …, 2011).

This test has as its target Genome polyprotein (Dengue virus type 2 (strain 16681-PDK53)) (UniProt P29991). In words: flavivirus cap methylation enzyme inhibition – biochemical, confirmation dose response, primary screen (AID 588689). The note with it: Dengue-2 NS5 methyltransferase capping enzyme assay, at 25 µM, stronger effect = higher value.
[1] abbreviates: measured here: pilot screen replicate inhibition.

In all, about 340,000 compounds went through this assay and about 1,000 (0.29%) were called active. Rule as the data show it: inconclusive = inhibition above about 29% without an active follow-up result; inactive = below that. The list is a sample of the results. Potency and affinity values are given separately.

The term inhibition denotes the change of the read-out against control, counted positive when it falls. Turning to `Cn1ncc([N+](=O)[O-])c1C(=O)Nc1cccc2ccccc12`, the inhibition is -4.99% (inactive).
The same measure, in the same setting: the figure for `CC(C)CN(C(=O)COC(=O)CCCc1c[nH]c2ccccc12)c1c(N)n(Cc2ccccc2)c(=O)[nH]c1=O` is 1.62% (inactive); for `Clc1ccc(OCCn2cnc(Cl)c2Cl)cc1` it is 2.87% (inactive).
`Cc1cccn2cc(CCNC(=O)c3ccc(Br)o3)nc12`: the inhibition is 3.48% (inactive).
In the case of `O=C1COCCOCCOCCOCC(=O)NCCN1`, the inhibition was -2.15% (inactive).
For the compound `CCOC(=O)C1=CN(Cc2ccco2)S(=O)(=O)N(C)C1c1ccc(C(F)(F)F)cc1` (stereo not drawn), the inhibition was -11.6% (inactive). Besides, under setting [1], the inhibition is -0.605%.
For the compound `O=C(CSc1nnc(Cc2ccccc2)o1)NCCN1C(=O)CSC1=O`, the inhibition is -7.38% (inactive).
In the case of `CCCCc1ccc(/C=C(\C#N)C(N)=S)s1`, the inhibition was 0% (inactive).
`CCc1ccc(/C=C(/C#N)C(N)=S)s1`: the inhibition is 0% (inactive).
`Cc1ccc(N2C(=O)CC(Nc3ccc(Cl)c(S(=O)(=O)N(C)C)c3)C2=O)c(C)c1` (stereo not drawn): the inhibition was -11.6% (inactive).
For the compound `Cc1ccc(S(=O)(=O)NCCOCCNS(=O)(=O)c2ccc(C)cc2)cc1`, the inhibition is -4.78% (inactive).
`CC(C)C(C(=O)O)N1C(=O)/C(=C/C=C/c2ccco2)SC1=S` (stereo not drawn): the inhibition was 42.9% (inactive).
For `CC(C)C(C(=O)O)N1C(=O)/C(=C/c2cccn2C)SC1=S` (stereo not drawn), the inhibition was -19.5% (inactive).
For the compound `CC(/C=C1\SC(=S)N(NC(=O)c2ccncc2)C1=O)=C\c1ccccc1`, the inhibition is 21.6% (inactive).
For `CCC(C(=O)O)N1C(=O)/C(=C/c2cccn2C)SC1=S` (stereo not drawn), the inhibition was -25.5% (inactive).
Same read-out and setting: the figure for `CC(/C=C1\SC(=S)N(CC(=O)O)C1=O)=C\c1ccccc1` is 26% (inactive); for `CC(/C=C1\SC(=S)N(CC(=O)N2CCN(c3ccccc3)CC2)C1=O)=C\c1ccccc1` it is -0.73% (inactive); for `CC(/C=C1\SC(=S)N(CCC(=O)Nc2ccc(O)cc2)C1=O)=C\c1ccccc1` it is 1.3% (inactive).
`CCOC(=O)c1c(C)[nH]c(C(=O)OCC(=O)NC2(C#N)CCCCC2)c1C`: the inhibition is -11.6% (inactive).
`O=c1n(Cc2ccccc2F)c2ccccc2n1Cc1ccccc1F`: the inhibition was -3.2% (inactive).
On the same count and under the same terms, under `FC(F)(F)c1ccccc1/C=N/n1c(C2CCCCC2)n[nH]c1=S` stands 10.6% (inactive).
The same measure, in the same setting: under `COc1ccc(N=C2SC(C(=O)O)CC(=O)N2C)cc1` (stereo not drawn) stands 0.68% (inactive); under `COc1cccc(NC(=O)CN(C)C(=O)c2cccc(S(=O)(=O)N3CCN(c4ccccc4)CC3)c2)c1`, -6.1% (inactive); under `O=C(COc1ccc(S(=O)(=O)N2CCCCC2)cc1)NCC1CCCO1` (stereo not drawn), -5.9% (inactive).
Take `Cc1nnc(NCCc2ccccc2)c2ccccc12`: the inhibition was -6.68% (inactive).
As to `O=C(/C=C/c1cccc([N+](=O)[O-])c1)OCC(=O)N1CCN(C(=O)c2ccco2)CC1`, the inhibition is 0.39% (inactive).
Same read-out and setting: the figure for `COc1cccc(NC(=O)C2CCCN2C(=O)Nc2ccccc2F)c1` (stereo not drawn) is -4.94% (inactive); for `Oc1ccc2ccccc2c1CN1CCN(C/C=C/c2ccccc2)CC1` it is -14.3% (inactive); for `CC(/C=C1\SC(=S)N(CCCC(=O)Nc2ccc(C(=O)O)cc2)C1=O)=C\c1ccccc1` it is 11.7% (inactive).
In the case of `O=C(O)c1ccc(N2C(=O)/C(=C/C=C/c3ccccc3)SC2=S)cc1`, the inhibition was 16% (inactive).
Same read-out and setting: under `COc1ccc(NC(=O)CN(C)C(=O)c2cccc(S(=O)(=O)N3CCN(C)CC3)c2)cc1` stands -5.07% (inactive); under `CCOC(=O)c1c(NC(=O)C2C3C=CC(C3)C2C(=O)O)sc2c1CCCC2` (stereo not drawn), 4.37% (inactive).
As for `CCOC(=O)c1c(NC(=O)C2C3C=CC(C3)C2C(=O)O)sc2c1CCC(C)C2` (stereo not drawn), the inhibition was -2.91% (inactive).
Take `CCOC(=O)c1c(NC(=O)C2C3C=CC(C3)C2C(=O)O)sc2c1CC(C)CC2` (stereo not drawn): the inhibition was 7.29% (inactive).
`CCOC(=O)c1c(NC(=O)C2C3CCC(O3)C2C(=O)O)sc2c1CCC(CC)C2` (stereo not drawn): the inhibition was 4.42% (inactive).
For the compound `COc1cc2c(cc1OC)C(C(N)=O)NCC2` (stereo not drawn), the inhibition was 0.81% (inactive).
As for `O=C(CN1CCN(c2ccccc2F)CC1)c1ccc(O)c(O)c1`, the inhibition was 6.62% (inactive).
On to `CNS(=O)(=O)c1cccc(C(=O)OCC(=O)Nc2ccc(OC)cc2[N+](=O)[O-])c1`, for which the inhibition is 6.24% (inactive).
For the compound `CCC(=O)Nc1cc(Cl)ccc1C(=O)O`, the inhibition was -5.46% (inactive).
Regarding `CCCCC(=O)Nc1cc(Cl)ccc1C(=O)O`, the inhibition is 1.56% (inactive).
Same read-out and setting: under `COc1ccc(NC(=O)Cc2ccc(Cl)cc2Cl)cn1` stands -4.71% (inactive).
As to `COc1ccc(Nc2ccc(Cl)cc2)c(C(=O)O)c1`, the inhibition was 9.44% (inactive).
For the compound `CC(C)(C)c1ccc(S(=O)(=O)N2CCN(c3ncccn3)CC2)cc1`, the inhibition is -5.15% (inactive).
As to `O=C(OCCCOC(=O)c1cc[n+]([O-])cc1)c1cc[n+]([O-])cc1`, the inhibition is -7.73% (inactive).
Turning to `CN(C)/C=C1\C(=O)N(c2ccc(Oc3ccccc3)cc2)CS1=O` (stereo not drawn), the inhibition was -8.86% (inactive). Also, the inhibition under setting [1] is 4.42%.
In the case of `C=CCN1C(=O)C(Cc2ccc(F)cc2)S/C1=N/N=C/c1cccs1` (stereo not drawn), the inhibition is -3.47% (inactive).
On to `O=C(Nc1sc2c(c1C(=O)O)CCC2)c1cccc(Cl)c1`, for which the inhibition is 15.2% (inactive).
Regarding `Cc1cccc(C(=O)Nc2sc3c(c2C(=O)O)CCCC3)c1`, the inhibition is 2.61% (inactive).
With `CC(=O)c1cccc(NC(=O)C23CC4CC(C2)CC(n2cncn2)(C4)C3)c1`, the inhibition was -0.64% (inactive).
As to `NCCCC[C@@H](C(=O)NCCCCCCCCCCC(=O)N1CCNCC1)n1cc(CCCC(=O)O)nn1`, the inhibition is -0.8% (inactive).
Take `Cc1cc2ccccc2n2c(SCC(=O)N3CCOCC3)nnc12`: the inhibition was -8.09% (inactive).
As for `COc1ccc(CNC(=O)C(C)OC(=O)CCN2C(=O)C3CC=CCC3C2=O)cc1` (stereo not drawn), the inhibition is 2.89% (inactive).
Consider `CC1Cc2ccccc2N1C(=O)CSc1ncccn1` (stereo not drawn), for which the inhibition was -4.43% (inactive).
For the compound `COc1cc(Br)cc(/C=C/c2ccc3cccc(O)c3n2)c1OC`, the inhibition is 13.2% (inactive).
On the same count and under the same terms, under `C=CCOc1ccc(/C=C\c2nc(O)c([N+](=O)[O-])c(=O)[nH]2)cc1OC` stands 0.57% (inactive); under `COc1ccc2cc(/C=N/NC(=O)CSCc3ccc([N+](=O)[O-])cc3)c(Cl)nc2c1`, 4.46% (inactive).
With `Cc1ccc(SCc2[nH]nc3c2C2(C(=O)Nc4ccc(F)cc42)C(C#N)=C(N)O3)cc1` (stereo not drawn), the inhibition is 2.51% (inactive). Under setting [1], the inhibition was 3.94%.
On to `CSc1nnc2c(n1)OC1(Nc3ccccc3-2)C(=O)Nc2ccccc21` (stereo not drawn), for which the inhibition is 3.9% (inactive).
Regarding `CCSc1nnc2c(n1)OC(C)(C)Nc1ccccc1-2`, the inhibition was -5.52% (inactive).
As to `c1ccc(CSc2nnc3c(n2)OC(c2ccco2)Nc2ccccc2-3)cc1` (stereo not drawn), the inhibition was -0.8% (inactive).
